In PubChem BioAssay AID1159580 (chemical genetic matrix, 2015):
“And” between values parts separate entries of the source, which are not always exact repeats. Equal values may be shown once. The whole screen tested about 5,500 compounds, of which about 2,000 (36%) were called active. Another 18% or so got no clear call; they are omitted. No stated cut-off is given here; in the data, active means normalized growth mostly below about 0.91 (no sharp cut-off); inconclusive means no clear call, values can overlap the other calls; inactive means mostly above about 0.92. The list shows a part of the results.

Test: chemical genetic growth profiling, strain panel (AID 1159580);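 further: tested at 20 µM; growth read once vehicle control cultures reached saturation at 30 °C; 1 = growth at the plate median or of vehicle wells; lower values mean less growth of the strain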
Conditions: S. cerevisiae deletion strains, growth OD

Measured: normalized growth

CC(CCC(=O)O)[C@H]1CCC2C3C[C@H](O)[C@@H]4C[C@H](O)CC[C@]4(C)C3CC[C@@]21C (stereo partly specified)
inactive: locus YAL021C, strain ccr4, active compounds read low 0.977 | locus YAL026C, strain drs2, active compounds read low 1.01 | locus YAL030W, strain snc1, active compounds read low 0.984 | locus YBL061C, strain skt5, active compounds read low 0.989 | locus YBR009C, strain hhf1, active compounds read low 0.97 | locus YBR021W, strain FUR4, active compounds read low 1.01 | locus YBR023C, strain chs3, active compounds read low 0.982 | locus YBR171W, strain sec66, active compounds read low 0.996 | locus YBR229C, strain ROT2, active compounds read low 1.02 | locus YBR231C, strain swc5, active compounds read low 1.01 | locus YBR279W, strain paf1, active compounds read low 1 | locus YCL011C, strain gbp2, active compounds read low 0.97 | locus YCL016C, strain dcc1, active compounds read low 0.96 | locus YCL029C, strain bik1, active compounds read low 1.04 | locus YCL069W, strain vba3, active compounds read low 0.985 | locus YCR088W, strain abp1, active compounds read low 0.993 | locus YDL005C, strain med2, active compounds read low 0.973 | locus YDL035C, strain GPR1, active compounds read low 1.04 | locus YDL040C, strain nat1, active compounds read low 0.986 | locus YDL074C, strain BRE1, active compounds read low 1.04 | locus YDL101C, strain DUN1, active compounds read low 1.02 | locus YDL185W, strain tfp1, active compounds read low 1.03 | locus YDL192W, strain arf1, active compounds read low 1.04 | locus YDR001C, strain nth1, active compounds read low 0.976 | locus YDR069C, strain doa4, active compounds read low 0.983 | locus YDR101C, strain arx1, active compounds read low 1.04 | locus YDR137W, strain rgp1, active compounds read low 0.957 | locus YDR159W, strain sac3, active compounds read low 1.05 | locus YDR162C, strain NBP2, active compounds read low 1.01 | locus YDR195W, strain ref2 0.957 | locus YDR297W, strain sur2, active compounds read low 0.988 | locus YDR318W, strain mcm21, active compounds read low 1.02 | locus YDR334W, strain swr1, active compounds read low 0.99 | locus YDR335W, strain msn5, active compounds read low 0.979 | locus YDR388W, active compounds read low 1.02 | locus YDR392W, strain spt3, active compounds read low 0.88 | locus YDR502C, strain sam2, active compounds read low 1.04 | locus YEL003W, strain gim4, active compounds read low 1.01 | locus YEL037C, strain rad23, active compounds read low 0.985 | locus YEL061C, strain CIN8 (second series), active compounds read low 0.987 | locus YEL061C, strain CIN8, active compounds read low 1.02 | locus YER015W, strain faa2, active compounds read low 0.987 | locus YER016W, strain bim1, active compounds read low 0.981 | locus YER110C, active compounds read low 1.03 | locus YER111C, strain swi4, active compounds read low 0.974 | locus YER155C, strain BEM2 (second series), active compounds read low 1 | locus YER155C, strain BEM2, active compounds read low 1.02 | locus YER167W, strain BCK2, active compounds read low 1.04 | locus YFR010W, strain ubp6, active compounds read low 1.01 | locus YGL078C, strain dbp3, active compounds read low 1.02 | locus YGL086W, strain mad1, active compounds read low 1.04 | locus YGL167C, strain pmr1, active compounds read low 0.957 | locus YGL173C, strain kem1, active compounds read low 1 | locus YGL227W, strain vid30, active compounds read low 0.994 | locus YGL240W, strain doc1, active compounds read low 1.02 | locus YGL248W, strain PDE1, active compounds read low 1.02 | locus YGL253W, strain hxk2, active compounds read low 1.02 | locus YGR135W, strain pre9, active compounds read low 1.05 | locus YGR252W, strain gcn5, active compounds read low 1 | locus YHR013C, strain ard1, active compounds read low 0.935 | locus YHR027C, strain rpn1, active compounds read low 0.965 | locus YHR030C, strain SLT2, active compounds read low 1.02 and 1.06 | locus YHR079C, strain IRE1 (second series), active compounds read low 1.02 | locus YHR079C, strain IRE1, active compounds read low 1.04 | locus YHR094C, strain hxt1, active compounds read low 1.02 | locus YHR129C, strain ARP1, active compounds read low 1.03 | locus YHR142W, strain chs7, active compounds read low 0.958 | locus YHR200W, strain rpn10, active compounds read low 1.03 | locus YIL066C, strain RNR3, active compounds read low 1 | locus YIL073C, strain SPO22, active compounds read low 1.1 | locus YIL125W, strain kgd1, active compounds read low 1.03 | locus YIR030C, strain dcg1, active compounds read low 1.02 | locus YJL092W, strain hpr5, active compounds read low 0.99 | locus YJL095W, strain BCK1 (second series), active compounds read low 0.99 | locus YJL095W, strain BCK1, active compounds read low 1.08 and 1.04 | locus YJL115W, strain asf1, active compounds read low 0.977 | locus YJL129C, strain trk1, active compounds read low 0.979 | locus YJL134W, strain LCB3, active compounds read low 1.03 | locus YJL154C, strain vps35, active compounds read low 0.987 | locus YJL164C, strain tpk1, active compounds read low 0.95 | locus YJL166W, strain qcr8, active compounds read low 1 | locus YJL168C, strain set2, active compounds read low 1.03 | locus YJL187C, strain SWE1 (second series), active compounds read low 1.06 | locus YJL187C, strain SWE1, active compounds read low 0.993 | locus YJR043C, strain POL32, active compounds read low 1.04 | locus YJR066W, strain TOR1, active compounds read low 1 | locus YKL009W, strain mrt4, active compounds read low 0.994 | locus YKL068W, active compounds read low 1.01 | locus YKL085W, strain MDH1 (second series), active compounds read low 1.02 | locus YKL085W, strain MDH1, active compounds read low 1.02 | locus YKL160W, strain elf1, active compounds read low 0.948 | locus YKL190W, strain CNB1, active compounds read low 1.07 | locus YKR001C, strain vps1, active compounds read low 1.06 | locus YKR026C, strain gcn3, active compounds read low 0.996 | locus YKR091W, strain srl3, active compounds read low 0.973 | locus YLL001W, strain dnm1, active compounds read low 0.932 | locus YLL026W, active compounds read low 0.986 | locus YLL041C, strain sdh2, active compounds read low 0.984 | locus YLR027C, strain aat2, active compounds read low 1 | locus YLR039C, strain RIC1, active compounds read low 1.08 | locus YLR058C, strain SHM2, active compounds read low 1.02 | locus YLR102C, strain apc9, active compounds read low 1.03 | locus YLR113W, strain HOG1, active compounds read low 1.02 | locus YLR221C, strain rsa3, active compounds read low 1.03 | locus YLR258W, strain gsy2, active compounds read low 0.962 | locus YLR262C, strain YPT6 (second series), active compounds read low 0.984 | locus YLR262C, strain YPT6, active compounds read low 1.17 | locus YLR268W, strain sec22, active compounds read low 1.06 | locus YLR320W, strain mms22, active compounds read low 1.02 | locus YLR330W, strain CHS5, active compounds read low 1.06 | locus YLR342W, strain FKS1 (second series), active compounds read low 1.04 | locus YLR342W, strain FKS1, active compounds read low 0.989 | locus YLR357W, strain rsc2, active compounds read low 1 | locus YLR370C, strain arc18, active compounds read low 0.981 | locus YLR371W, strain rom2, active compounds read low 1.03 | locus YLR384C, strain iki3, active compounds read low 0.964 | locus YLR418C, strain cdc73, active compounds read low 1.05 | locus YML016C, strain PPZ1, active compounds read low 1.02 | locus YML032C, strain rad52, active compounds read low 1.01 | locus YML120C, strain ndi1, active compounds read low 0.96 | locus YML124C, strain tub3, active compounds read low 1.02 | locus YMR058W, strain fet3, active compounds read low 0.997 | locus YMR078C, strain ctf18, active compounds read low 1.03 | locus YMR125W, strain sto1, active compounds read low 0.978 | locus YMR129W, active compounds read low 1.02 | locus YMR205C, strain PFK2, active compounds read low 0.993 | locus YMR223W, strain ubp8, active compounds read low 1.03 | locus YMR231W, strain pep5, active compounds read low 0.993 | locus YMR263W, strain SAP30, active compounds read low 1.04 | locus YMR307W, strain GAS1, active compounds read low 1.1 | locus YNL067W, strain RPL9B, active compounds read low 1.09 | locus YNL071W, strain lat1, active compounds read low 0.991 | locus YNL183C, strain NPR1, active compounds read low 0.999 | locus YNL209W, strain ssb2, active compounds read low 0.978 | locus YNL233W, strain BNI4, active compounds read low 1.08 | locus YNL248C, strain rpa49, active compounds read low 1.03 | locus YNL250W, strain rad50, active compounds read low 1.03 | locus YNL271C, strain bni1, active compounds read low 1.02 | locus YNL298W, strain CLA4, active compounds read low 1 | locus YNL307C, strain MCK1, active compounds read low 1.03 | locus YNL322C, strain KRE1 (second series), active compounds read low 0.982 | locus YNR049C, strain mso1, active compounds read low 0.989 | locus YNR052C, strain pop2, active compounds read low 1.02 | locus YOL012C, strain htz1 0.914 | locus YOL147C, strain pex11, active compounds read low 1.03 | locus YOR001W, strain rrp6, active compounds read low 1.02 | locus YOR061W, strain CKA2, active compounds read low 1.02 | locus YOR069W, strain VPS5, active compounds read low 1.02 | locus YOR070C, strain gyp1, active compounds read low 1.01 | locus YOR080W, strain dia2, active compounds read low 0.995 | locus YOR083W, strain WHI5, active compounds read low 0.948 | locus YOR106W, strain vam3, active compounds read low 0.909 | locus YOR136W, strain idh2, active compounds read low 1.04 | locus YOR144C, strain elg1, active compounds read low 1.02 | locus YOR184W, strain ser1, active compounds read low 1.04 | locus YOR231W, strain MKK1, active compounds read low 1.07 | locus YOR265W, strain rbl2, active compounds read low 0.983 | locus YOR270C, strain vph1, active compounds read low 0.982 | locus YOR290C, strain snf2, active compounds read low 0.927 | locus YOR316C, strain cot1, active compounds read low 1.02 | locus YPL051W, strain arl3, active compounds read low 0.954 | locus YPL055C, strain LGE1, active compounds read low 1.06 | locus YPL078C, strain atp4, active compounds read low 0.936 | locus YPL106C, strain sse1, active compounds read low 0.978 | locus YPL240C, strain hsp82, active compounds read low 0.991 | locus YPL256C, strain CLN2, active compounds read low 1.04 | locus YPR119W, strain clb2, active compounds read low 1.02 | locus YPR141C, strain kar3, active compounds read low 1.03 | locus YPR163C, strain tif3, active compounds read low 1.03 | locus YPR167C, strain met16, active compounds read low 1.02 | strain wtn01, active compounds read low 1.05
